Experimental data reported in PubChem BioAssay (Tox21).
Records with an inconclusive call do not appear. Values without a mark were called inactive. Activity calls are given as the source filed them. Unless noted, calls follow the shape of the full dose curve.

molecular target: Estrogen receptor (Homo sapiens) (UniProt P03372); test: qHTS assay to identify small molecule agonists of the estrogen receptor alpha (ER-alpha) signaling pathway using the BG1 cell line (AID 743079; active = well fitted activation curve with a large enough effect in the repeat runs; also: nearly all actives have a fitted effect of over 20% in size); conditions: BG1Luc4E2 cells, ERE-luciferase agonist, 22 h; series mostly up to 70.3 µM; activation: at the top concentration
% is scaled to controls: 0 for no effect and ±100 for the full control effect.

Sequence of Estrogen receptor (Homo sapiens) (P03372 whole entry, looked up): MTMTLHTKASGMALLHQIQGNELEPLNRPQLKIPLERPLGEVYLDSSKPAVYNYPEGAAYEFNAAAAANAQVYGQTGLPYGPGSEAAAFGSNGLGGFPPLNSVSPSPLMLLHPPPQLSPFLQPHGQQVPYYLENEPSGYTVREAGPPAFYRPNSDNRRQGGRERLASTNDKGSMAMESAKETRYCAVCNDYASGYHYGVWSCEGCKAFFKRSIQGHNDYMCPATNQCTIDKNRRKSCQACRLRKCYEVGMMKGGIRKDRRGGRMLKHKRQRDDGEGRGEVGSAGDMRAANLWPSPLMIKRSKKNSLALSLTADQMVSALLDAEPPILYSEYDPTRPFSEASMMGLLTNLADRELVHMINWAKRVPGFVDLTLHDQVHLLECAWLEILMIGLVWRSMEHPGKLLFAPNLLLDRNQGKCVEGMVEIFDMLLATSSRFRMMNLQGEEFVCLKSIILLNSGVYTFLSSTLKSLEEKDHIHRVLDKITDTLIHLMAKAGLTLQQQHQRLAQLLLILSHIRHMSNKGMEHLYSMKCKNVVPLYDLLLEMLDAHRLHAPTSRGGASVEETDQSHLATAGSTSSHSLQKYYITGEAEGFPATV

| Compound | activation |
| --- | --- |
| CCCN(CCC)C(=O)Cc1c(-c2ccc(Cl)cc2)nc2ccc(Cl)cn12 | -4.64% |
| C[C@H](N)[C@H](O)c1ccc(O)c(O)c1 | -10.9% |
| O=S(=O)(Cl)Cl | 0.0597% |
| CN1C[C@H](C(=O)N[C@]2(C)O[C@@]3(O)[C@@H]4CCCN4C(=O)[C@H](Cc4ccccc4)N3C2=O)C=C2c3cccc4[nH]cc(c34)C[C@H]21 | -28.3% |
| O=C(O)C(O)C(O)C(=O)O (stereo not given) | 0.574% |
| COC(=O)Cc1ccccc1 | -0.523% |
| C=CCN1C[C@H](C)N([C@H](c2ccc(C(=O)N(CC)CC)cc2)c2cccc(OC)c2)C[C@H]1C | -10% |
| O=C(O)c1cc(I)cc(I)c1I | 10.3% [at 95 µM] |
| O=C(NC(=O)c1cc(F)c(F)cc1Cl)Nc1cc(F)ccc1N1CCC(C(=O)O)CC1 | -9.96% |
| NC(=S)c1c(Cl)cccc1Cl | -8.63% |
| O=C1NC(=O)C(=O)C(=O)N1 | 1.79% [at 95 µM] |
| CCC1(C2=NCCN2)Cc2ccccc2O1 (stereo not given) | -14.1% |
| CC(Oc1cc(Cl)c(Cl)cc1Cl)C(=O)O (stereo not given) | -11.3% |
| CNC(=O)Oc1cccc(N=CN(C)C)c1 | 12.6% |
| NCCc1cc(O)c(O)cc1O | 2.89% |
| CN(C)C(=O)Nc1cccc(OC(=O)NC(C)(C)C)c1 | -5.33% |
| O=C(O)C(F)(F)C(F)(F)C(F)(F)C(F)(F)C(F)(F)C(F)(F)C(F)(F)C(F)(F)F | -9.21% |

system: not listed separately; test: qHTS assay to identify small molecule antagonists of the estrogen receptor alpha (ER-alpha) signaling pathway using the BG1 cell line (AID 743080); conditions: BG1Luc4E2 ERE-luciferase antagonist mode, luminescence; series mostly up to 70.3 µM; activity change, negative = inhibition: at the top concentration;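 also: BG1 cells stimulated with 17beta-estradiol alongside compound; nearly all actives have a fitted effect of over 25% in size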
In short: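 Endogenous full-length ER-alpha in BG1-Luc-4E2 cells drives a stably integrated 4×ERE luciferase gene; compounds were tested against 17beta-estradiol over 21.5 h, with luminescence and multiplexed viability fluorescence recorded.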

| Compound | activity change, negative = inhibition | Potency |
| --- | --- | --- |
| CCCN(CCC)C(=O)Cc1c(-c2ccc(Cl)cc2)nc2ccc(Cl)cn12 | -6.24% |  |
| C[C@H](N)[C@H](O)c1ccc(O)c(O)c1 | 1.58% |  |
| CN1C[C@H](C(=O)N[C@]2(C)O[C@@]3(O)[C@@H]4CCCN4C(=O)[C@H](Cc4ccccc4)N3C2=O)C=C2c3cccc4[nH]cc(c34)C[C@H]21 |  | inactive |
| O=C(O)C(O)C(O)C(=O)O (stereo not given) | 5.48% |  |
| COC(=O)Cc1ccccc1 | 11.7% |  |
| C=CCN1C[C@H](C)N([C@H](c2ccc(C(=O)N(CC)CC)cc2)c2cccc(OC)c2)C[C@H]1C | -3.78% |  |
| O=C(O)c1cc(I)cc(I)c1I | 0.0795% [at 95 µM] |  |
| O=C(NC(=O)c1cc(F)c(F)cc1Cl)Nc1cc(F)ccc1N1CCC(C(=O)O)CC1 | 5.85% |  |
| NC(=S)c1c(Cl)cccc1Cl | -3.26% |  |
| CN1CC[C@]23c4c5ccc(O)c4O[C@H]2[C@@H](O)C=C[C@H]3[C@H]1C5 | 0.393% |  |
| CCCCCCCCCCCCN=C(N)N | -30.4% [at 3.79 µM] |  |
| O=C1NC(=O)C(=O)C(=O)N1 | 1.13% [at 95 µM] |  |
| CCCCCCCCn1sccc1=O | -13.3% |  |
| CCC1(C2=NCCN2)Cc2ccccc2O1 (stereo not given) | -5.41% |  |
| CC(Oc1cc(Cl)c(Cl)cc1Cl)C(=O)O (stereo not given) | 1.94% |  |
| NCCc1cc(O)c(O)cc1O | -3.02% |  |
| CN(C)C(=O)Nc1cccc(OC(=O)NC(C)(C)C)c1 | 3.82% |  |
| O=C(O)C(F)(F)C(F)(F)C(F)(F)C(F)(F)C(F)(F)C(F)(F)C(F)(F)C(F)(F)F | -13.9% |  |
